# In the library only some 2.1% were active in any assay of this set; here they are far more common.
# IEC-6 tox – IEC-6 cytotoxicity, counter-screen for KLF5 inhibitors; inhibition, % at 5 µM; luminescence viability; AID 1825; 290,000 compounds, 0.78% hits; in the data active = inhibition above about 22%
# Ba/F3 V617F tox – lowers viability of Ba/F3 cells expressing EpoR and JAK2V617F. 220,000 compounds, 1.1% hits. AID 1446. ATP luminescence. inhibition, % at 5.6 µM;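 active = inhibition above the campaign mean plus 3 SD over all tested compounds, cut at about 24% in these data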;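 also: cytokine-independent growth of Ba/F3 cells driven by EpoR plus mutant JAK2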
# KLF5 inh – suppresses KLF5 promoter-driven expression. DLD-1 KLF5 promoter-luciferase reporter, luminescence. inhibition, % at 5 µM. 290,000 compounds, 0.23% hits;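 active = inhibition above a per-plate limit of that plate's mean compound inhibition plus 3 SD, cut at about 60% in these data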;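 also: higher means less KLF5 promoter-driven luciferase light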
# APP transl inh – APP translation inhibition; SH-SY5Y APP 5'UTR-luciferase reporter, luminescence; inhibition, % at 2 µM; 190,000 compounds, 0.82% hits; AID 1285;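 active = inhibition above a set limit, derived from the sample mean plus 3 SD, cut at about 45% in these data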
# aSyn 5UTR inh – 5' untranslated region of α-synuclein, MLPCN primary screen; AID 1813; 300,000 compounds, 0.82% hits; inhibition, % (tested at 7.5 µM); alpha-synuclein 5'UTR reporter, inhibitor activity; in the data active = inhibition above about 60%;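 also: H4 neuroglioblastoma cells stably carrying SNCA 5'UTR luciferase fusion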
# BaF3 parental – counter-screen for JAK2V617F inhibitors: parental Ba/F3 viability inhibitors | 220,000 compounds, 1.1% hits | AID 1486 | CellTiter-Glo ATP luminescence | inhibition, % at 5.6 µM;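 active = inhibition above a per-campaign cutoff, the mean inhibition of all tested compounds plus 3 SD, cut at about 27% in these data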
# A number is an active result; – = inactive; · = not tested or not shown.
SMILES,IEC-6 tox,Ba/F3 V617F tox,KLF5 inh,APP transl inh,aSyn 5UTR inh,BaF3 parental
C/C(=N\NC(=O)c1nnn(-c2nonc2N)c1-c1ccccc1)c1ccco1,·,·,–,·,·,·
Oc1c(CN2CCc3ccccc3C2)cc(Cl)c2cccnc12,–,–,–,–,91,–
CCOc1ccc(C(Nc2cccnc2)c2cc(Cl)c3cccnc3c2O)cc1 (configuration not stated),–,–,–,–,66.8,–
COc1cccc(/C=N/Nc2nc(Nc3ccccc3)nc(-n3nc(C)cc3C)n2)c1O,–,–,–,79,–,–
COc1ccc(C(=O)/C=C/C(=O)N(CC(=O)NC2CCCCC2)Cc2cccs2)c(O)c1,–,–,–,77,71,–
CCOc1ccc(-c2cc(CCCC(=O)NCc3ccco3)no2)cc1,–,–,–,–,73,–
Cc1nc(-c2ccccc2)sc1C(=O)NN,–,–,–,73,–,–
CCOC(=O)c1c(NC(=O)Cn2cnc([N+](=O)[O-])n2)sc(C)c1C,–,–,–,–,–,–
Cc1nc(-c2ccccc2)cn(O)c1=O,–,–,–,–,–,79
O=C(Oc1cccnc1)c1ccco1,–,–,–,46,–,–
O=C(Nc1nc2ccccc2[nH]1)C1CCCO1 (configuration not stated),–,–,–,–,–,–
Cc1ccc2[nH]c3c(c2c1)CN(C(=O)CN1c2ccc(F)cc2CCC1C)CC3 (configuration not stated),–,–,–,–,–,95
O=C(CSc1nnc(-c2ccc(O)cc2)n1Cc1ccccc1)NNC(=O)c1ccc(Br)cc1,–,–,–,–,–,–
Cc1ccc(CSc2nnc(SCC(=O)N/N=C/c3ccc(C(=O)O)cc3)s2)cc1,–,–,–,·,70,–
CCc1ccc(N2CC(O)(c3cccs3)[N+]3=C2SCCC3)cc1 (configuration not stated),–,52,–,–,·,57
CCc1ccc(S(=O)(=O)N2CCN(C(=O)C3CCN(C(C)=O)CC3)CC2)cc1,–,·,–,·,–,·
O=C(NN=C1CCCC1)c1[nH]c2ccc(Br)cc2c1-c1ccccc1,–,–,–,·,·,–
CN(C)c1ccc(C(=O)c2ccccc2C(=O)O)cc1[N+](=O)[O-],–,–,–,–,–,–
Cc1ccc(N(CCC#N)C(=O)COC(=O)C2CCN(S(=O)(=O)c3ccc4c(c3)OCCO4)CC2)cc1,·,·,·,·,–,·
O=C(CNS(=O)(=O)c1ccc(Cl)cc1)OCC(=O)N1CCCc2ccccc21,–,–,–,–,–,–
O=C(N/N=C/c1sc(N2CCOCC2)nc1-c1ccccc1)c1cccc(S(=O)(=O)N2CCOCC2)c1,–,–,–,·,87,–
Cc1cccc(C)c1NC1=NC2(CCCCC2)N=C(N)N1,–,–,–,–,–,76
O=C(Cc1noc2ccccc12)Nc1ccccn1,–,–,–,–,–,–
O=C(N/N=C/c1sc2ccccc2c1O)c1ccccc1,–,–,–,52.6,81.5,–
CCN1/C(=C/C=C/C=C/c2sc3ccccc3[n+]2CC)Sc2ccccc21,–,51,–,82,126,48
SMILES,IEC-6 tox,Ba/F3 V617F tox,KLF5 inh,APP transl inh,aSyn 5UTR inh,BaF3 parental
COc1ccc(/C=N/Nc2cc(C)nc3ccc(Br)cc23)cc1,–,·,–,·,100,·
CN1CCc2c(n(CC(O)CNCc3ccccc3)c3ccccc23)C1=O (configuration not stated),–,–,–,–,–,–
COc1ccc(NC(=O)n2ncc3c(C)cccc32)cc1OC,–,·,–,·,–,·
CCOc1ccc2nc3cc(NCc4ccc(OC)cc4)ccc3c(N)c2c1,–,·,–,·,109,·
COc1ccc(N2CCN(C(=O)COC(=O)CNC(=O)c3ccc(C)cc3)CC2)cc1,·,·,·,·,–,·
CC(C)CN(C(=O)CN1CCc2ccccc21)c1c(N)n(CC(C)C)c(=O)[nH]c1=O,–,–,–,–,–,–
Cc1ccc(C)c(C(C)NC(=O)Cc2cccs2)c1 (configuration not stated),–,·,–,·,–,·
CC(C)Oc1ccc(CNC(=S)Nc2ccccc2)cc1Cl,–,·,–,·,–,·
COc1cc(-n2c(C)nc3cc(C(=O)N4CCOCC4)ccc32)cc(OC)c1OC,–,–,–,–,–,91
CCOc1ccc(NC(=O)CSc2nccn(-c3ccc4c(c3)OCCO4)c2=O)cc1,·,·,·,·,–,·
O=C(c1ccco1)N1CCC(c2nc3c(nnn3Cc3ccc(F)cc3)c(=O)[nH]2)CC1,–,·,–,·,–,·
CC(C)CN1C(=O)NC(NC(=O)c2ccco2)(C(F)(F)F)C1=O (configuration not stated),–,–,–,–,–,95
Cc1cc(C)cc(OCC(=O)Nc2nc(-c3cccnc3)cs2)c1,–,·,–,·,–,·
Cc1cc(C)cc(NC(=O)C2CCN(S(=O)(=O)c3ccc4c(c3)NC(=O)C(C)S4)CC2)c1 (configuration not stated),–,·,–,·,–,·
CNC(=S)N/N=C(\C)c1ccc(N2CCOCC2)cc1,–,96.0,–,–,–,41.1
Cc1ccc(NC(=O)C2CCCCC2)c(O)c1,–,–,–,–,–,–
FC(F)Oc1ccc(-c2c[n+]3c(n2-c2ccccc2)CCCCC3)cc1,–,64,–,·,–,60
Cc1ccc(C)c(-n2c3nc(=O)[nH]c(=O)c-3cc3cc([N+](=O)[O-])ccc32)c1,–,–,–,90.9,·,56.4
CCCCC(=O)NC(=S)Nc1ccccc1C(=O)Nc1ccccc1,–,–,–,–,–,–
Cn1c(=O)c2nc(NCc3ccccc3)cnc2n(C)c1=O,–,–,–,–,–,–
Cc1ccc(NC(=S)NCCC2=CCCCC2)cc1,–,–,–,–,–,–
CCCCNC(=O)CSc1nc2cc3c(cc2c(=O)n1CCC(=O)NCCc1ccc(OC)c(OC)c1)OCO3,–,–,–,–,–,–
CCOc1ccc(NC(=O)CN(C)C(=O)c2sc3ccccc3c2Cl)cc1OCC,·,·,·,·,–,·
COc1ccc2nc(NC(=O)Nc3cccc4ccccc34)sc2c1,–,–,–,–,–,–
CC1=NN(c2ccccc2)C(=O)/C1=C\c1cc(C)n(-c2ccccc2)c1C,25,–,–,–,–,–
SMILES,IEC-6 tox,Ba/F3 V617F tox,KLF5 inh,APP transl inh,aSyn 5UTR inh,BaF3 parental
CCC(=O)c1cn(CC(=O)Nc2ccc(C)cc2C)c2ccccc12,–,·,–,·,–,·
O=C1c2ccccc2C(=O)C1c1nccc2ccccc12,–,–,–,–,99,–
C#CC[N+]1(CC#Cc2cccc3ccccc23)CCOCC1,–,80.7,–,–,–,50.1
COc1ccc(/C=C2\SC(=N)N(c3nccs3)C2=O)cc1OC,–,–,–,–,65,–
COc1ccc2nc(N=Nc3c(O)ccc4ccccc34)sc2c1,–,–,–,69.3,–,–
COc1ccc(Br)cc1C(C[N+](=O)[O-])c1c(N)n(C)c(=O)n(C)c1=O (configuration not stated),–,66,–,·,–,36
CC1CCc2sc(C(=O)N/N=C/c3ccc(O)cc3)cc2C1 (configuration not stated),–,–,–,·,–,–
O=S(=O)(c1ccc2c(c1)C(=NO)c1cc(S(=O)(=O)N3CCCCC3)ccc1-2)N1CCCCC1,–,–,–,–,96,–
COc1ccccc1CCC(=O)OCC(=O)Nc1ccc2[nH]c(=O)[nH]c2c1,·,·,·,·,–,·
COCCn1c(=NC(=O)c2ccc(S(=O)(=O)N3CCOCC3)cc2)sc2cc(S(N)(=O)=O)ccc21,–,·,–,·,–,·
O=C(O)c1cccc(-c2ccc(/C=N/NC(=O)c3cccnc3)o2)c1,–,–,–,–,–,28.4
